Laboratory results as given in PubChem BioAssay (NCI).
The panel holds about 83,000 compounds, 20% with a hit somewhere; the sample as a whole holds those more often.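 Method: cells in 96-well plates; compound added at one concentration; 48 h incubation; percent growth measured; values under 10 scored active.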 Activity calls are given as the source filed them.

Columns and labels:
Assay in all cases: NCI-60 one-dose screen, 48 h (100 = growth as untreated, 0 = no growth, -100 = all killed)
Details in all cases: 10 µM
T-47D breast = tested on: T-47D breast
BT-549 breast = tested on: BT-549 breast
MDA-MB-435 melanoma = tested on: MDA-MB-435 melanoma
SW-620 colon = tested on: SW-620 colon
MCF7 breast = tested on: MCF7 breast
HCT-116 colon = tested on: HCT-116 colon
HCC-2998 colon = tested on: HCC-2998 colon
KM12 colon = tested on: KM12 colon

Measured: growth

CC1(C)N=C(N)N=C(N)N1c1cccc(C#N)c1
inactive: T-47D breast 99.7% | BT-549 breast 81.6% | MDA-MB-435 melanoma 36.2% | SW-620 colon 29.9% | MCF7 breast 52% | HCT-116 colon 17.1% | HCC-2998 colon 58.4% | KM12 colon 47.7%

CC(=O)N[C@H](C(=O)N[C@@H](CCCNC(=N)N)C(=O)N[C@@H](CCCCN)C(=O)N[C@@H](CCCNC(=N)N)C(=O)NC(C(=O)N[C@@H](CC(C)C)C(=O)N[C@@H](CCCNC(=N)N)C(=O)N[C@@]1(C)CCC/C=C\CCC[C@@](C)(C(=O)N[C@@H](CCCNC(=N)N)C(=O)N[C@@H](CCC(=O)O)C(=O)N[C@@H](CC(C)C)C(=O)N[C@H](C(=O)N[C@@H](CCC(=O)O)C(N)=O)C(C)C)NC(=O)[C@H](CCC(N)=O)NC(=O)[C@H](CC(C)C)NC(=O)[C@H](CC(C)C)NC1=O)[C@@H](C)O)C(C)C (stereo partly specified)
inactive: SW-620 colon 22.4% | HCT-116 colon 18.9% | HCC-2998 colon 51.3%
active: T-47D breast -53.4% | BT-549 breast -79.7% | MDA-MB-435 melanoma -12.1% | MCF7 breast -79.8% | KM12 colon -40.8%

COc1cc2ncnc(NC3CCC(O)CC3)c2cc1OC (stereo unspecified)
inactive: T-47D breast 80.3% | BT-549 breast 92.1% | MDA-MB-435 melanoma 106% | SW-620 colon 101% | MCF7 breast 88.3% | HCT-116 colon 91.4% | HCC-2998 colon 106% | KM12 colon 95.3%

C(=N\Nc1ncnc2sc3c(c12)CCNC3)/c1cccc2ccccc12
inactive: T-47D breast 103% | BT-549 breast 92.5% | MDA-MB-435 melanoma 97.7% | MCF7 breast 37.8% | HCC-2998 colon 92.6% | KM12 colon 82.4%
active: SW-620 colon 2.91% | HCT-116 colon 8.77%

C[C@H]1[C@H](OC(=O)CCC(=O)O)O[C@@H]2O[C@]3(C)CC[C@H]4[C@H](C)CC[C@@H]1[C@@]24OO3
active: MDA-MB-435 melanoma 9.74%
inactive: T-47D breast 31.3% | BT-549 breast 37.9% | SW-620 colon 30.6% | MCF7 breast 28.4% | HCT-116 colon 14.1% | HCC-2998 colon 48.1% | KM12 colon 27.1%

CCC(=O)OC1CCC2C3CCC(=O)OC3C(C)(CCC(=O)O)CC12C (stereo unspecified)
active: BT-549 breast -8.83% | MDA-MB-435 melanoma -15.3% | SW-620 colon -11.3% | HCT-116 colon 5.1% | HCC-2998 colon 5.22%
inactive: T-47D breast 37.7% | MCF7 breast 30.9% | KM12 colon 25.7%

CS(=O)(=O)c1nccc(-c2c(-c3cccc(O)c3)nc3sccn23)n1
inactive: T-47D breast 99% | BT-549 breast 113% | MDA-MB-435 melanoma 84.6% | SW-620 colon 106% | MCF7 breast 86.3% | HCT-116 colon 91% | HCC-2998 colon 114% | KM12 colon 96.6%

CNC(=O)c1cc(Oc2ccc3c(c2)sc2nc(-c4ccc(NC(=O)Nc5ccc(Cl)c(C(F)(F)F)c5)cc4)cn23)ccn1
inactive: T-47D breast 19.4% | BT-549 breast 75.7% | MDA-MB-435 melanoma 91.1% | SW-620 colon 103% | MCF7 breast 82.6% | HCT-116 colon 73.2% | HCC-2998 colon 102% | KM12 colon 83.5%

O=C1c2c(c(=O)[nH]c3ccccc23)CCN1Cc1ccccc1
inactive: T-47D breast 86.1% | BT-549 breast 87.1% | MDA-MB-435 melanoma 110% | SW-620 colon 105% | MCF7 breast 97.5% | HCT-116 colon 94.8% | HCC-2998 colon 111% | KM12 colon 114%

NS(=O)(=O)Oc1ccc2c(ccn2C(=O)C23CC4CC(CC(C4)C2)C3)c1
inactive: T-47D breast 112% | BT-549 breast 105% | MDA-MB-435 melanoma 106% | SW-620 colon 103% | MCF7 breast 120% | HCT-116 colon 102% | HCC-2998 colon 101% | KM12 colon 107%

COc1ccc(/C=C2/SC(=S)NC2=O)c(OC)c1OC
inactive: T-47D breast 63.2% | BT-549 breast 91.1% | MDA-MB-435 melanoma 78.5% | SW-620 colon 93.9% | MCF7 breast 80.4% | HCT-116 colon 85.8% | HCC-2998 colon 82.3% | KM12 colon 93.3%

Oc1cccc(-c2nc3sccn3c2-c2ccncn2)c1
inactive: T-47D breast 108% | BT-549 breast 110% | MDA-MB-435 melanoma 46% | SW-620 colon 108% | MCF7 breast 76.7% | HCT-116 colon 97.3% | HCC-2998 colon 111% | KM12 colon 107%

OC[C@H]1OC([S-])[C@H](O)[C@@H](O)[C@@H]1O.[Au+] (stereo partly specified)
inactive: T-47D breast 85.5% | BT-549 breast 87.1% | MDA-MB-435 melanoma 83.3% | SW-620 colon 101% | MCF7 breast 72.8% | HCT-116 colon 99% | HCC-2998 colon 112% | KM12 colon 114%

NS(=O)(=O)Oc1ccc(-c2ccc3sccc3c2)cc1
inactive: T-47D breast 105% | BT-549 breast 91.1% | MDA-MB-435 melanoma 104% | SW-620 colon 99.9% | MCF7 breast 120% | HCT-116 colon 95.3% | HCC-2998 colon 99.2% | KM12 colon 101%

COc1cc2nc(SCC(=O)Nc3cc(OC)c(OC)c(OC)c3)n(Cc3ccccc3)c(=O)c2cc1OC
inactive: T-47D breast 73.5% | BT-549 breast 14% | MDA-MB-435 melanoma 76.2% | SW-620 colon 91% | MCF7 breast 82.6% | HCT-116 colon 52.1% | HCC-2998 colon 77.2% | KM12 colon 77.8%

COc1cc(-c2nn(-c3ccc(NC(=O)NCCCNC(=O)c4ccccc4)cc3)cc2-c2ccncc2)ccc1Cl
inactive: T-47D breast 67.5% | BT-549 breast 22.8% | SW-620 colon 33.3% | MCF7 breast 12.8% | HCC-2998 colon 32% | KM12 colon 20%
active: MDA-MB-435 melanoma 2.49% | HCT-116 colon 9.58%

Clc1ccc2c(c1)C(N1CCNCC1)=Nc1ccccc1O2
inactive: T-47D breast 35.2% | BT-549 breast 72.9% | MDA-MB-435 melanoma 28.9% | SW-620 colon 67% | MCF7 breast 28.9% | HCT-116 colon 36.2% | KM12 colon 51.9%
active: HCC-2998 colon -25.4%

O=C1C=C(Nc2cccc(Br)c2)c2ccccc2C1=O
inactive: T-47D breast 102% | BT-549 breast 14.7% | SW-620 colon 29.7% | MCF7 breast 21% | HCT-116 colon 52% | HCC-2998 colon 75.5% | KM12 colon 32.6%
active: MDA-MB-435 melanoma -25.2%

CN1CCN(c2cc3c(cc2F)c(=O)c(C(=O)O)cn3-c2ccc(F)cc2)CC1
inactive: T-47D breast 99.9% | BT-549 breast 92.4% | MDA-MB-435 melanoma 103% | SW-620 colon 98% | MCF7 breast 104% | HCT-116 colon 95.5% | HCC-2998 colon 106% | KM12 colon 99%

CC[C@@H](C(=O)[C@H](C)[C@H](O)[C@@H](C)[C@H]1O[C@H]([C@@H](CC)C(=O)O)CC[C@H]1C)C1O[C@]2(C=C[C@@H](O)[C@]3(CC[C@@](C)([C@H]4CC[C@](O)(CC)[C@H](C)O4)O3)O2)[C@H](C)C[C@@H]1C (stereo partly specified)
active: BT-549 breast 6.06% | MDA-MB-435 melanoma -16.3% | MCF7 breast 3.7% | HCC-2998 colon 8.29%
inactive: T-47D breast 25.5% | SW-620 colon 24% | HCT-116 colon 22.2% | KM12 colon 24.5%

COc1ccc(/C=C/C(=O)C(=O)/C=C/c2ccc(OC)c(OC)c2)cc1OC
inactive: T-47D breast 35.8% | BT-549 breast 14.8% | MDA-MB-435 melanoma 12.2% | HCC-2998 colon 21.9%
active: SW-620 colon 4.43% | MCF7 breast 4.02% | HCT-116 colon -74.8% | KM12 colon -4.31%

O=C(O)c1ccc(-n2cc(CNc3ccc(Oc4ccccc4)cc3)c(-c3ccccc3)n2)cc1
inactive: T-47D breast 75% | BT-549 breast 83.1% | MDA-MB-435 melanoma 94.2% | SW-620 colon 99.4% | MCF7 breast 85.4% | HCT-116 colon 88.5% | HCC-2998 colon 120% | KM12 colon 80.3%

C[C@@H](C[C@H](CCO)c1ccccc1)c1ccc2ccccc2c1
active: T-47D breast -58.3% | BT-549 breast -86.1% | MDA-MB-435 melanoma -75.3% | SW-620 colon -26.5% | MCF7 breast -63% | HCT-116 colon -94.3% | HCC-2998 colon -82.9% | KM12 colon -42.3%

CCc1ccc(-c2ccc(-n3nc(C)c4c(N)nc(Cc5ccccc5)nc43)cc2)cc1
inactive: T-47D breast 49.7% | BT-549 breast 72% | MDA-MB-435 melanoma 82.7% | SW-620 colon 77.8% | MCF7 breast 58.1% | HCT-116 colon 59.1% | HCC-2998 colon 23.7% | KM12 colon 53.5%

COc1ccc(-c2nn(-c3cccc(Cl)c3)cc2-c2nc(N)[nH]c(=O)c2C#N)cc1
active: MDA-MB-435 melanoma 2.16%
inactive: T-47D breast 58.7% | BT-549 breast 64% | SW-620 colon 83.2% | MCF7 breast 51% | HCT-116 colon 58% | HCC-2998 colon 80.9% | KM12 colon 56%

Nc1nc(-c2cccnc2)nc2c1sc(=S)n2-c1ccccc1
inactive: T-47D breast 90.8% | BT-549 breast 101% | MDA-MB-435 melanoma 111% | SW-620 colon 104% | MCF7 breast 94.4% | HCT-116 colon 70.7% | HCC-2998 colon 105% | KM12 colon 99%

COc1ccc(C2=Cn3c(CCC(=O)c4nc5ccccc5[nH]4)nnc3SC2)cc1
inactive: T-47D breast 81% | BT-549 breast 104% | MDA-MB-435 melanoma 90.3% | SW-620 colon 129% | MCF7 breast 84.6% | HCT-116 colon 71.4% | HCC-2998 colon 127% | KM12 colon 98.6%
